# Source: PubChem BioAssay (EPA / NIEHS)
# Where “and” joins values, the source holds several entries; their conditions need not be identical. Equal entries are not always repeated. Inconclusive results are not listed. Some compounds were tested as several samples or in several runs, with calls that do not always agree. Calls of active or inactive are those of the source. How the source made its calls, unless noted: active means hit-call score of the fitted dose curve at least 0.9, where 1 is the maximum; inconclusive means response in the unintended direction; inactive means score below 0.9.
# Tests used:
# [1] = read-out: TIMP1, TIMP1 (gene 7076); test: LTEA_HepaRG_TIMP1: Life Technologies and Expression Analysis (LTEA) Assay for TIMP1 using HepaRG (AID 2283534; active means hit-call score of the fitted dose curve at least 0.9, where 1 is the maximum; inactive means score below 0.9;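 further: TaqMan qRT-PCR signal normalized to ACTB GAPDH and POLR2A housekeeping genes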); conditions: mRNA level, 48 h; actives raise or lower the signal
# Summary of the method: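 Differentiated human HepaRG cells in serum-free induction medium were exposed 48 h to chemicals (8 half-log concentrations, top 100 uM, 0.5% DMSO). TIMP1 mRNA was quantified by TaqMan qRT-PCR, normalized to ACTB/GAPDH/POLR2A; bidirectional fit versus DMSO.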
# [2] = read-out: Tumor necrosis factor receptor 1 (TNFRSF1A), TNFRSF1A (gene 7132); test: LTEA_HepaRG_TNFRSF1A: Life Technologies and Expression Analysis (LTEA) Assay for Tumor necrosis factor receptor 1 (TNFRSF1A) using HepaRG (AID 2283535; active means hit-call score of the fitted dose curve at least 0.9, where 1 is the maximum; inactive means score below 0.9); conditions: mRNA level, 48 h; actives raise or lower the signal
# Summary of the method: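 Differentiated human HepaRG cells were exposed in duplicate for 48 h in serum-free induction medium to eight concentrations (top 100 uM, half-log steps, 0.5% DMSO). TNFRSF1A mRNA was quantified by qRT-PCR, normalized to ACTB, GAPDH and POLR2A, then fitted bidirectionally against DMSO.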
# [3] = read-out: Thyroid Hormone Responsive (THRSP), THRSP (gene 7069); test: LTEA_HepaRG_THRSP: Life Technologies and Expression Analysis (LTEA) Assay for Thyroid Hormone Responsive (THRSP) using HepaRG (AID 2283536; active means hit-call score of the fitted dose curve at least 0.9, where 1 is the maximum; inactive means score below 0.9); conditions: mRNA level, 48 h; actives raise or lower the signal
# Summary of the method: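 THRSP transcript quantified by Fluidigm qRT-PCR against three housekeeping genes after 48 h chemical exposure of HepaRG cells in serum-free induction medium; eight-point half-log series, top 100 uM, 0.5% DMSO vehicle, duplicate wells.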
# [4] = read-out: Cellular tumor antigen p53 (Homo sapiens) (UniProt P04637); test: LTEA_HepaRG_TP53: Life Technologies and Expression Analysis (LTEA) Assay for Tumor Protein P53 (TP53) using HepaRG (AID 2283537; active means hit-call score of the fitted dose curve at least 0.9, where 1 is the maximum; inactive means score below 0.9); conditions: mRNA level, 48 h; actives raise or lower the signal
# Summary of the method: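 Read-out is TP53 transcript level by microfluidic qRT-PCR, normalised to three housekeeping genes and fitted bidirectionally against DMSO. Human HepaRG cells received compounds for 48 h, highest concentration 100 uM.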
# [5] = read-out: UDP glucuronosyltransferase (UGT1A1), UGT1A1 (gene 54658); test: LTEA_HepaRG_UGT1A1: Life Technologies and Expression Analysis (LTEA) Assay for UDP glucuronosyltransferase (UGT1A1) using HepaRG (AID 2283538; active means hit-call score of the fitted dose curve at least 0.9, where 1 is the maximum; inactive means score below 0.9); conditions: mRNA level, 48 h; actives raise or lower the signal
# Summary of the method: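 mRNA induction or loss of UGT1A1, by TaqMan qRT-PCR, in duplicate HepaRG wells after 48 h exposure to half-log dilutions topping at 100 uM; DMSO (0.5%) served as baseline.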
# [6] = read-out: UDP glucuronosyltransferase (UGT1A6), UGT1A6 (gene 54578); test: LTEA_HepaRG_UGT1A6: Life Technologies and Expression Analysis (LTEA) Assay for UDP glucuronosyltransferase (UGT1A6) using HepaRG (AID 2283539; active means hit-call score of the fitted dose curve at least 0.9, where 1 is the maximum; inactive means score below 0.9); conditions: mRNA level, 48 h; actives raise or lower the signal
# Summary of the method: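 Human HepaRG cells were dosed for 48 h in serum-free induction medium with 0.5% DMSO vehicle, eight-point half-log series from 100 uM, in duplicate. UGT1A6 mRNA was measured by qRT-PCR, normalized to ACTB, GAPDH, POLR2A, and fitted bidirectionally against DMSO.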
# [7] = read-out: X-box binding protein 1 (XBP1), XBP1 (gene 7494); test: LTEA_HepaRG_XBP1: Life Technologies and Expression Analysis (LTEA) Assay for X-box binding protein 1 (XBP1) using HepaRG (AID 2283540; active means hit-call score of the fitted dose curve at least 0.9, where 1 is the maximum; inactive means score below 0.9); conditions: mRNA level, 48 h; actives raise or lower the signal
# Summary of the method: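 Differentiated human HepaRG cells in serum-free induction medium were exposed in duplicate for 48 h to eight half-log concentrations up to 100 uM in 0.5% DMSO. XBP1 mRNA was quantified by qRT-PCR, normalised to ACTB, GAPDH and POLR2A, with bidirectional fitting against DMSO.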
# [8] = LTEA_HepaRG_LDH_cytotoxicity: Cytotoxicity Assessment in the Life Technologies and Expression Analysis (LTEA) Assay (AID 2283563);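 on AC50: LDH activity released into spent culture medium as a marker of cell death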
# Summary of the method: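 Differentiated human HepaRG cells, plated 48 h beforehand, were switched to serum-free induction medium and exposed for 48 h to eight half-log concentrations (top 100 uM) in 0.5% DMSO. LDH was measured in spent medium; activity was fitted relative to DMSO vehicle.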
# [9] = ATG_XTT_Cytotoxicity: Cytotoxicity Assessment in the Attagene TRANS-FACTORIAL HepG2 Assay (AID 2283584);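 on AC50: cells exposed to compound for 24 h before reading; active means loss of viability signal versus DMSO baseline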
# Summary of the method: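 HepG2 human liver cells, transiently transfected with multiple GAL4-UAS reporter units, were dosed and read at 24 h by XTT as cell number. Loss of signal was fitted relative to DMSO negative control baseline.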
# [10] = target: Cellular tumor antigen p53 (Homo sapiens) (UniProt P04637); test: TOX21_p53_BLA_p2_ratio: Tox21 HCT-116 p53 Agonism Beta-lactamase Assay, Ratio, Phase 2 (AID 2283592)
# Cellular tumor antigen p53 (Homo sapiens), sequence (P04637 whole entry, looked up): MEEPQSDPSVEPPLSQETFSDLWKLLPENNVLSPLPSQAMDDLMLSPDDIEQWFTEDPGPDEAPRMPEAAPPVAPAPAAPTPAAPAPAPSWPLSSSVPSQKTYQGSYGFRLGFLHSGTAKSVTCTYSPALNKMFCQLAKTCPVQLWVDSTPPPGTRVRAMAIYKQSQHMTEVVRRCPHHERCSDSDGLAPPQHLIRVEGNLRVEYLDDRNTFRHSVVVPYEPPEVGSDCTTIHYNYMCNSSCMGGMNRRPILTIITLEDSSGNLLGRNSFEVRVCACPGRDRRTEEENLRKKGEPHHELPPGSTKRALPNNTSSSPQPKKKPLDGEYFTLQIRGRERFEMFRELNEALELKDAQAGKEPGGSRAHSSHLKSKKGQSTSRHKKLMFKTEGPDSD
# Summary of the method: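 Ratio endpoint: beta-lactamase cleavage of CCF4-AM, blue (460 nm) over green (530 nm). HCT116 reporter line; 16 h treatment, 37C; substrate 2 h RT.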
# [11] = TOX21_p53_BLA_p3_viability: Viability Assessment in the Tox21 HCT-116 p53 Agonism Beta-lactamase Assay, Phase 3 (AID 2283593);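 further: cells exposed to compound for 16 h before reading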
# Summary of the method: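 Cellular ATP was quantified by CellTiter-Glo luminescence, read after 30 min at room temperature. Beforehand, HCT116 cells (4000/well) received compound 5 h post-seeding, 217-fold diluted from DMSO, then incubated 16 h at 37C.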
# [12] = target: Cellular tumor antigen p53 (Homo sapiens) (UniProt P04637); test: TOX21_p53_BLA_p3_ratio: Tox21 HCT-116 p53 Agonism Beta-lactamase Assay, Ratio, Phase 3 (AID 2283596)
# Summary of the method: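 Cells were seeded at 4000/well, rested 5 h at 37C, then dosed with DMSO compound solutions (217-fold dilution) for 16 h. CCF4-AM substrate was loaded for 2 h at room temperature, and the 460/530 nm emission ratio was fitted for gain of signal versus DMSO.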
# [13] = TOX21_p53_BLA_p4_viability: Viability Assessment in the Tox21 HCT-116 p53 Agonism Beta-lactamase Assay, Phase 4 (AID 2283597);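 further: hits lower the luminescence signal meaning cytotoxicity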
# Summary of the method: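 Cytotoxicity was inferred from loss of CellTiter-Glo luminescence. HCT116 cells had been dosed with compounds after 5 h plating, incubated 16 h at 37C and 5% CO2, and exposed to the CCF4-AM substrate for 2 h.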
# [14] = target: Cellular tumor antigen p53 (Homo sapiens) (UniProt P04637); test: TOX21_p53_BLA_p5_ratio: Tox21 HCT-116 p53 Agonism Beta-lactamase Assay, Ratio, Phase 5 (AID 2283599)
# Summary of the method: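 Beta-lactamase reporter ratio (blue 460 nm over green 530 nm, 405 nm excitation) after 2 h CCF4-AM loading, in HCT-116 cells exposed 16 h at 37 C to compounds pinned at 217-fold dilution. Increases relative to DMSO baseline scored.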
# [15] = TOX21_p53_BLA_p5_viability: Viability Assessment in the Tox21 HCT-116 p53 Agonism Beta-lactamase Assay, Phase 5 (AID 2283600)
# Summary of the method: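 Luciferase-coupled ATP quantitation of cells treated for 16 h (37C, 5% CO2) with test chemicals delivered in DMSO via a 217-fold dilution; 4000 cells/well; reagent incubated 30 min at room temperature before luminescence reading.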
# [16] = Tanguay_ZF_120hpf_MORT_legacy: (Legacy) Oregon State University Tanguay Lab 120 Hour Post-fertilization zebrafish Assay for Mortality (AID 2283633);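 on AC50: fitted as increase in binary mortality versus DMSO negative control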
# Summary of the method: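 Dechorionated Tropical 5D wild-type zebrafish embryos, one per well from 6 hpf, were statically exposed at 28C in the dark until 120 hpf (0.64% DMSO final). Mortality was scored as present/absent by brightfield microscopy, fitted positively versus DMSO.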
# [17] = Tanguay_ZF_120hpf_YSE_legacy: (Legacy) Oregon State University Tanguay Lab 120 Hour Post-fertilization zebrafish Assay for Yolk Sac Edema (AID 2283634)
# Summary of the method: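 Tropical 5D wild-type embryos, dechorionated with pronase at 4 hpf, were exposed singly from 6 hpf to 120 hpf under static, sealed, dark conditions at 28C with 0.64% DMSO final. Yolk sac edema was scored present/absent by brightfield microscopy.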
# [18] = Tanguay_ZF_120hpf_AXIS_legacy: (Legacy) Oregon State University Tanguay Lab 120 Hour Post-fertilization zebrafish Assay for Body Axis Malformation (AID 2283635)
# Summary of the method: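 Tropical 5D wild-type zebrafish embryos, dechorionated with pronase at 4 hpf, were placed singly in wells at 6 hpf and exposed statically to test chemical (0.64% DMSO final) at 28C until 120 hpf, then scored by brightfield for body axis defects.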
compound,measurement,setting,value
OCCCBr,outcome,[1],inactive
same,outcome,[2],inactive
same,outcome,[3],inactive
same,outcome,[4],inactive
same,outcome,[5],inactive
same,outcome,[6],inactive
same,outcome,[7],inactive
same,outcome,[8],inactive
same,outcome,[9],inactive
same,outcome,[10],inactive
same,outcome,[11],inactive
same,outcome,[12],inactive
same,outcome,[13],inactive
same,outcome,[14],inactive
same,outcome,[15],inactive
same,outcome,[16],inactive
same,outcome,[17],inactive
same,outcome,[18],inactive
CCC[CH2][Sn]([Cl])([CH2]CCC)[CH2]CCC,outcome,[1],inactive
same,AC50,[2],50 µM (active)
same,AC50,[3],2.84 µM (active)
same,AC50,[4],11.6 µM (active)
same,AC50,[5],3.12 µM (active)
same,AC50,[6],12.6 µM (active)
same,outcome,[7],inactive
same,AC50,[8],2.98 µM (active)
same,AC50,[9],1.8 µM (active)
same,outcome,[9],inactive
same,AC50,[10],31.8 µM (active) and 46 µM (active)
same,AC50,[11],921 nM (active) and 958 nM (active)
same,AC50,[12],25.6 µM (active) and 28.6 µM (active)
same,AC50,[13],917 nM (active) and 983 nM (active)
same,AC50,[14],36.5 µM (active) and 31.8 µM (active)
same,AC50,[15],1.52 µM (active)
same,AC50,[16],0.282 µM (active)
same,outcome,[17],inactive
same,outcome,[18],inactive
CC(C)(C)C(O)(CCc1ccc(Cl)cc1)Cn1cncn1 (stereo not given),outcome,[1],inactive
same,outcome,[2],inactive
same,AC50,[3],12.7 µM (active)
same,AC50,[4],71.9 µM (active)
same,AC50,[5],1.32 µM (active)
same,outcome,[6],inactive
same,outcome,[7],inactive
same,AC50,[8],72 µM (active)
same,outcome,[9],inactive
same,outcome,[10],inactive
same,outcome,[11],inactive
same,outcome,[12],inactive
same,outcome,[13],inactive
same,outcome,[14],inactive
same,outcome,[15],inactive
same,outcome,[16],inactive
same,outcome,[17],inactive
same,outcome,[18],inactive
